# Laboratory results reported in PubChem BioAssay AID588453 (National Center for Advancing Translational Sciences (NCATS), 2011).
# About 4,000 (1%) of roughly 390,000 compounds were called active. About 4% were inconclusive and are not listed. The entries come from a sample that favours actives as a whole. Unmarked numbers belong to inactive results. The call rests on the fitted dose curve; in most records, active means well fitted inhibition curve with a large enough effect; inconclusive means small, poorly fitted or top-dose-only effect; inactive means no such curve, though single readings can be large or run the other way.
# Biological target: Thioredoxin reductase 1, cytoplasmic (Rattus norvegicus) (UniProt O89049)
# Test: qHTS Assay for Inhibitors of Mammalian Selenoprotein Thioredoxin Reductase 1 (TrxR1): qHTS; further: nearly all actives have a fitted effect of over 65% in size
# Conditions: recombinant rTrxR1, NADPH fluorescence consumption, selenite substrate; series mostly up to 114 µM; activity change, negative = inhibition: at the top concentration
# Text: The selenoprotein thioredoxin reductase (TrxR; EC 1.8.1.9) is a FAD containing homodimeric pyridine nucleotide-disulfide oxidoreductase with many cellular roles. Together with NADPH and its prime substrate thioredoxin (Trx), the enzyme forms the core of the Trx system. The mammalian Trx system exerts a wide spectrum of functions including redox regulation, antioxidant defense, regulation of transcription factors as well as support of cell growth and replication. Many of these functions involve the reduction of Trx, which may subsequently reduce a number of different substrates including ribonucleotide reductase, peroxiredoxins or NFkB. Mammalian TrxR itself also has a broad substrate specificity, reducing both protein and non-protein substrates, including low molecular weight compounds such as dehydroascorbate, lipoic acid, ubiquinone, and juglone. In addition, several drugs in clinical use for anticancer treatment are indeed known to target TrxR1.
# This BioAssay is a validation of an NADPH fluorescence-based, dual-purpose qHTS rTrxR1 assay designed to find potential inhibitors and substrates of rTrxR1. For this particular BioAssay, actives are potential inhibitors. See related BioAssay for substrate data deposition.
# NIH Molecular Libraries Probe Production Network [MLPCN]
# NIH Chemical Genomics Center [NCGC]
# Assay Provider: Elias Arner, Karolinska Institute
# Assay protocol: 2 uL of reagents (buffer in column 4 as negative control and 90 nM rTrxR1 in columns 1-3 and 5-48) were dispensed into Greiner black solid-bottom 1,536-well assay plates, followed by 1 uL of NADPH (400 uM final concentration) to each well. The plates were centrifuged at 1000 rpm for 15 seconds and subsequently incubated for 5 min at room temperature (~22 deg C) to allow for rTrxR1 reduction. Compounds (23 nL) were then transferred via Kalypsys pin tool equipped with 1536-pin array (10 nL slotted pins, V&P Scientific, San Diego, CA). In addition, a duplicate 2-fold serial dilution of the control compounds auranofin, a known gold-based TrxR1 inhibitor, and juglone (5-hydroxy-1,4-naphthoquinone), a natural TrxR1 substrate, were pin-transferred to columns 2 and 3, respectively. After incubation for 15 min at room temperature (~22 deg C), 1 uL of selenite (400 uM final concentration) were dispensed to each well. The plate was immediately transferred to a ViewLux high-throughput CCD imager (PerkinElmer), wherein kinetic measurements of NADPH fluorescence (Ex 340 nm, Em 450 nm) were acquired (8 minute kinetic read, see Table 1). Read 1 was utilized to assess the capacity of a compound to serve as an rTrxR1 substrate, i.e. a decrease in NADPH fluorescence compared to the no-compound background is an indication of a substrate behavior for that particular compound. For inhibitory activity of a compound, delta values, computed as the difference in fluorescence intensity between the first and last reads of an 8-minute time kinetic window, were used. All reagents were diluted in an assay buffer consisting of 50 mM Tris-HCl, pH 7.5, 2 mM EDTA, and 0.01% Tween-20.
# Throughout the screen, reagent bottle and all liquid lines were made light-tight to minimize reagent degradation. All screening operations were performed on a fully integrated robotic system (Kalypsys, San Diego, CA) containing one RX-130 and two RX-90 anthropomorphic robotic arms (Staubli, Duncan, SC). Library plates were screened starting from the lowest and proceeding to the highest concentration, and a 'double-pinning' step of the highest concentration was required to access higher concentrations of compounds. Vehicle-only plates, with DMSO being pin-transferred to the columns 5-48, were inserted uniformly at the beginning and the end of each library in order to monitor and record any shifts in the background, which can be affected by reagent dispensers or loss in enzyme activity over time. […]
# On the % scale 0 is the no-effect control and ±100 the full control effect; potency means the concentration at half of the fitted maximal effect.
# Chain of Thioredoxin reductase 1, cytoplasmic (Rattus norvegicus) (O89049 whole entry, looked up): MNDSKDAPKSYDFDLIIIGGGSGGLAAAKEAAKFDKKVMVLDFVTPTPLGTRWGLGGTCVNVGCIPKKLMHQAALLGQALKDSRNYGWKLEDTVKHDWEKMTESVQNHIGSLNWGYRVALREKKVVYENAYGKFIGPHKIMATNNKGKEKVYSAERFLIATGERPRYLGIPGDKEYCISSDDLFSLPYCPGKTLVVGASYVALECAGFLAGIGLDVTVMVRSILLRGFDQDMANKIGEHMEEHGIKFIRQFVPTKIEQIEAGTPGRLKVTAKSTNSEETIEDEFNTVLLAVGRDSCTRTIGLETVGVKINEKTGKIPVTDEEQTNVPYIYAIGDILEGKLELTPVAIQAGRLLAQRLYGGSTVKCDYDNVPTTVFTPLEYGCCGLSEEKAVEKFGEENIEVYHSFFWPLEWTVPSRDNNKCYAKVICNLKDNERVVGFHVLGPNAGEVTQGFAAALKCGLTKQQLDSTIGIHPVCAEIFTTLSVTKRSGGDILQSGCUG
SMILES,"activity change, negative = inhibition",Potency
Cc1sc(NC(=S)NC(=O)c2cccs2)nc1-c1ccc(CC(C)C)cc1,16.1%,–
CCOC(=O)c1cnc2[nH]c3ccccc3n2c1=O,–,44.7 µM (active)
C=CCN1C(=O)C(O)(CC(=O)c2ccccn2)c2ccccc21 (centres undefined),-1.4% [at 57.1 µM],–
CCn1c(C)c(C)c2cc(C(=O)NCCc3cc(OC)ccc3OC)ccc21,18.4% [at 57.1 µM],–
Cc1cccc(NC(=O)COC(=O)c2ccccc2OCc2cccc(Br)c2)c1,11.2%,–
COc1cccc(C2CC(c3ccccc3)=NN2S(=O)(=O)c2ccccc2)c1OC (centres undefined),28.7% [at 57.1 µM],–
C=CCSc1nnc(N2C(=O)C(O)=C(C(=O)c3ccco3)C2c2ccc(F)cc2)s1 (centres undefined),–,28.2 µM (active)
O=C(NCCC1=CCCCC1)c1ccc2c(c1)N(Cc1ccccc1F)C(=O)c1ccccc1S2(=O)=O,41.9%,–
CC(=O)Nc1ccc(N2C(=O)CC(Sc3nccc(C)n3)C2=O)cc1 (centres undefined),33.8%,–
COc1cn(CC(=O)Nc2cccc(C)c2C)c(CN2CCCCC2)cc1=O,8.52% [at 57.1 µM],–
O=C(c1ccc(Br)cc1)N(Cc1cccs1)c1ccc(F)cc1,14.5%,–
CCN(CC)/[N+]([O-])=N/Oc1cc(O/[N+]([O-])=N/N2CCCC2CO)c([N+](=O)[O-])cc1[N+](=O)[O-] (centres undefined),27.8%,–
Cc1ccc(CN(C(=O)COc2ccc(Cl)cc2C)C2CCS(=O)(=O)C2)o1 (centres undefined),-11.1%,–
Cc1ccc(C(=O)CC2(O)C(=O)N(CCc3ccccc3)c3ccc(Br)cc32)cc1 (centres undefined),15.4%,–
CN(C)c1ccc(/C=C/C=C/c2ccnc3ccccc23)cc1,-12.8%,–
Cc1ccc2nc(NC(=O)c3nc(SCc4ccccc4F)ncc3Cl)sc2c1,31.9%,–
Cc1ccc(CNC(=O)C2(C(F)(F)F)C/C(=C\Cc3ccccc3)CCCO2)o1 (centres undefined),–,28.2 µM (active)
CCc1ccc(NC(=O)CCCc2nnc3n(CCCOC)c(=O)c4sccc4n23)cc1,23.7%,–
O=C(Nc1nc2ccc(F)cc2s1)c1nc(SCc2ccccc2F)ncc1Cl,17.6%,–
N#Cc1cccc(CN2CCC(=O)N(CCO)CC2)c1,11.3%,–
COc1ccccc1CNC(=O)CS(=O)(=O)c1cccc2nsnc12,5.68% [at 57.1 µM],–
O=S(=O)(c1cc(Cl)ccc1Cl)N1CCN(Cc2ccco2)CC1,-4.98%,–
COc1ccc(-c2nc3ccc(C(=O)NCc4ccc(C)cc4)cc3nc2-c2ccc(OC)cc2)cc1,36.4% [at 57.1 µM],–
COc1cccc(-c2nc(CS(=O)(=O)CC(=O)N3CCN(c4cc(C)ccc4C)CC3)c(C)o2)c1,-6.98%,–
Cc1cccc(-c2nc(CS(=O)CC(=O)NC(C)CCc3ccccc3)c(C)o2)c1 (centres undefined),–,17.8 µM (active)

SMILES,"activity change, negative = inhibition",Potency
Cc1ccc(S(=O)(=O)CCC(=O)OCc2ccccc2)cc1,22.7%,–
COc1ccc(-c2nc(=N)sn2-c2ccccc2)cc1,-21.3%,–
Cc1cccc(C(=O)Nc2ccc(S(=O)(=O)N3CCCCC3c3cccnc3)cc2)c1 (centres undefined),20.3% [at 57.1 µM],–
CC(C)S(=O)(=O)c1oc(-c2ccc(F)cc2)nc1S(=O)(=O)c1ccc(F)cc1,–,1 µM (active)
O=C1c2ccccc2C(=O)N1c1ccc(S(=O)(=O)N2CCOCC2)c2ccccc12,5.9%,–
O=C(c1ccc(Oc2ccc(Cl)cc2)c([N+](=O)[O-])c1)N1CCCC1,14.8%,–
O=C(O)CCS(=O)(=O)c1ccc(-c2ccccc2)cc1,-6.99%,–
COc1cc(-n2c(C)nc3cc(C(=O)NCc4ccco4)ccc32)cc(OC)c1OC,-16.2%,–
Cc1cccc(-n2ncc(Cl)c(Cl)c2=O)c1,–,44.7 µM (active)
Cc1ccc2oc(=O)c3cnn(CC(=O)NCc4ccccc4Cl)c3c2c1,23.3%,–
CCOc1ccc(C(C)NC(=O)CN2C(=O)NC3(CCCCC3)C2=O)cc1OCC (centres undefined),-5.62%,–
COc1cccc(OCCn2c(-c3ccc(Br)cc3)nc3ccccc3c2=O)c1,19.9%,–
CC1CCCN(c2cc3c(cc2F)c(=O)c(S(=O)(=O)c2cccc(Cl)c2)cn3Cc2ccccc2)C1 (centres undefined),20.8%,–
O=C(Cn1c[n+](CC(=O)c2ccc([N+](=O)[O-])cc2)cn1)c1ccc([N+](=O)[O-])cc1,-30.7%,–
O=C(C1CCC(Cn2c(=O)c3sccc3n(Cc3ccccc3F)c2=O)CC1)N1CCCCC1 (centres undefined),44.2% [at 57.1 µM],–
CCOc1ccc(N2C(=O)CC(N(O)c3ccccc3)C2=O)cc1 (centres undefined),–,12.6 µM (active)
COc1cc(OC)cc(C(=O)Nc2ccc(-c3nc4ccccc4o3)c(O)c2)c1,–,28.2 µM (active)
CCOC(=O)N1CCN(C(c2cccnc2)c2ccc3cccnc3c2O)CC1 (centres undefined),–,0.398 µM (active)
COc1ccc(/C=C/c2ccccn2)cc1OC,8.3%,–
COc1ccc(Cl)cc1NC(=O)CCn1c(=O)c2cccn2c2ccccc21,13.6%,–
CN(C)S(=O)(=O)c1ccc(C(=O)N(Cc2cccnc2)c2nc3c(F)cc(F)cc3s2)cc1,1.57% [at 57.1 µM],–
CC1CCN(C(=O)c2ccc(S(=O)(=O)Cc3cc(F)ccc3F)c([N+](=O)[O-])c2)CC1,–,10 µM (active)
O=C(Nc1nnc(C2CC(=O)N(c3ccc(Cl)cc3)C2)s1)c1ccco1 (centres undefined),35.7%,–
CCCCNC(=O)Cn1c(SCc2cccc(Cl)c2)nc2ccncc21,12.1%,–
